# Measured values published in ChEMBL document CHEMBL3988442, “University of Dundee, Small-Polar-MMV Screening Library” (2021).
# Target: AMP-activated protein kinase, AMPK (Homo sapiens) (UniProt P54646+O43741+P54619+Q9UGJ0+Q9Y478+Q13131+Q9UGI9)
# Assay: AMP-dependent Kinase enzyme assay. An in vitro enzyme assay that detects ADP turnover that is directly proportional to AMPK activity. This uses naive AMPK that is activated during the assay with MK-8722
# Format: functional
# Set-up: scale not given: direction of the effect not stated beside the values
# Details: 30 µM
row,SMILES,Percent Effect
1,CN1CC(=O)N(c2cnn(C)c2)CC12CCN(Cc1ccccc1)C2 (stereo not drawn),-2.44%
2,NC(=O)C(CNC(=O)Cc1ccc(F)cc1)Cc1ccc(F)cc1 (stereo not drawn),-46.9%
3,O=C(N1CCOCC1)N1CCc2ncnc(NC3CC3)c2CC1,6.99%
4,Cn1cccc1C(=O)N1CCn2cc(CNC(=O)CC3CC3)nc2C1,10.1%
5,Clc1cc(CN2CCCC2Cn2cncn2)c2ncccc2c1 (stereo not drawn),-1.32%
6,CCc1nnc2n1CCN(Cc1csc(-c3cnn(C)c3)n1)C2,-7.81%
7,COc1ccc(C(CNC(=O)Nc2cn[nH]c2)N2CCOCC2)cc1 (stereo not drawn),3.92%
8,Cc1nn(C)c(C)c1C1CCCN1CC(=O)Nc1ccncc1 (stereo not drawn),-12%
9,Cc1nn(C)c(N(C)C)c1CNC1CCc2c(F)cccc21 (stereo not drawn),-5.14%
10,Cc1ccccc1C(=O)CN1C(=O)c2ccccc2CS1(=O)=O,2.31%
11,CS(=O)(=O)N1CCC(C(=O)NC(Cc2ccsc2)c2ccccn2)CC1 (stereo not drawn),8.49%
12,COc1cccc(Cc2nnc(SC3CCOC3=O)o2)c1 (stereo not drawn),-9.71%
13,Cc1ccc(N2CCC3(CC2)CC(OCC(=O)N(C)C)CO3)nn1 (stereo not drawn),1.03%
14,CC(NC(=O)NCc1cccnc1N1CCCCC1)c1nccs1 (stereo not drawn),4.63%
15,CCc1ccc(NS(=O)(=O)CC2=NC(=O)n3cccc3C2=O)cc1,11.5%
16,c1ncn(CC2CCCN(Cc3nc(C4CC4)no3)C2)n1 (stereo not drawn),-7.43%
17,N#Cc1ccc(C(=O)N2CCC3(CC2)C(=O)Nc2ccccc23)cn1,0.0753%
18,Cc1ccc(-c2nc(CNCCn3cccn3)cs2)o1,4.22%
19,Cc1cnc2n(c1=O)CC(C(=O)Nc1ccccc1Cl)CS2 (stereo not drawn),-2.72%
20,CCn1c(N)nc2cc(C(=O)NCCc3ccccc3C)cnc21,9.51%

row,SMILES,Percent Effect
1,O=C(NCCCN1CCCC1)c1n[nH]c(=O)c2ccccc12,0.621%
2,Cc1nc(CN2CCCC(NCCOCC(F)(F)F)C2)no1 (stereo not drawn),-4.02%
3,O=C1C[C@H]2[C@@H](CCN2C(=O)c2ccccc2)N1CCN1CCOCC1,0.783%
4,CC(C)Oc1ncccc1CNC(=O)N1CCC(C(N)=O)C1 (stereo not drawn),-1.63%
5,CNc1nc2c(c(C(=O)N3CCCC3)n1)CN(Cc1nccn1C)CC2,-8.14%
6,CC(C)NC(=O)c1sccc1N(C)S(=O)(=O)c1ccc(Cl)cc1,10.6%
7,COc1nn(C)c2c1CCCN(C(=O)c1ccccc1)C2,-0.442%
8,COCC(=O)N1CC[C@@H]2O[C@H](COCc3ccncc3)CC[C@@H]21,10.4%
9,Fc1ccc(-c2cnc(CN3CCCC3Cn3cccn3)o2)cc1 (stereo not drawn),-2.14%
10,O=C(C1CC=CC1)N1CCc2c(COCc3ccncc3)cncc2C1,3.39%
11,O=C(NCC(F)(F)F)NC1CCCc2c1cnn2CCO (stereo not drawn),-9.15%
12,O=C(CCOc1ccccc1)N1CCC(Nc2cccnn2)CC1,-7.1%
13,Cc1cc(CN2CCN(c3ccc4nncn4n3)C(C)C2)no1 (stereo not drawn),-6.96%
14,Cc1n[nH]c(C)c1C1COCCN1C(=O)Cc1cccc(F)c1 (stereo not drawn),2.69%
15,CCC(C)(NCC(=O)Nc1ccccc1)c1nc(C)cs1 (stereo not drawn),-4.26%
16,Cc1ccc(-c2nnc(CN3CCc4cnc(C)nc4C3)o2)cc1,-17.5%
17,Cc1cccc2c1OCCC2NCc1c(C)nn(C)c1N(C)C (stereo not drawn),-5.71%
18,CC(C#N)CSc1ccccc1NCC(=O)NCc1ccccc1 (stereo not drawn),11.4%
19,O=C(Cn1cc(I)cn1)N1CCCC1,-2.19%

# Target: Sialic acid-binding Ig-like lectin 9 (Homo sapiens) (UniProt Q9Y336)
# Assay: Hs-Siglec9 ALPHAscreen SOP 20170721
# Set-up: scale not given: direction of the effect not stated beside the values
# Details: 10 µM
# Sequence of Sialic acid-binding Ig-like lectin 9 (Homo sapiens) (Q9Y336 whole entry): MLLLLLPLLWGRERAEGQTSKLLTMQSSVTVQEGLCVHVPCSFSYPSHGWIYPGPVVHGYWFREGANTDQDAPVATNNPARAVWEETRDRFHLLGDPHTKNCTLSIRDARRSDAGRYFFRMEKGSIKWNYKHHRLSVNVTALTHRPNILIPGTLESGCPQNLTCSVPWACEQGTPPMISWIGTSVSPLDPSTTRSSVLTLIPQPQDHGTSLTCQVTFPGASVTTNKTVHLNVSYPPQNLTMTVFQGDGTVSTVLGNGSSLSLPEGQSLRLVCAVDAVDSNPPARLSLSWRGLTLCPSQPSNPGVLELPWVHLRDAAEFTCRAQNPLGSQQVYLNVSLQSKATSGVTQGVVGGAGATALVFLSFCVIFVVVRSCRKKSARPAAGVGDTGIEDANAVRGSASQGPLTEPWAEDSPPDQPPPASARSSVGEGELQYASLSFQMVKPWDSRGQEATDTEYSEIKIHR
row,SMILES,Percent Effect
1,CN1CC(=O)N(c2cnn(C)c2)CC12CCN(Cc1ccccc1)C2 (stereo not drawn),7.88%
2,NC(=O)C(CNC(=O)Cc1ccc(F)cc1)Cc1ccc(F)cc1 (stereo not drawn),-3.44%
3,O=C(N1CCOCC1)N1CCc2ncnc(NC3CC3)c2CC1,-5.96%
4,Cn1cccc1C(=O)N1CCn2cc(CNC(=O)CC3CC3)nc2C1,-5.14%
5,Clc1cc(CN2CCCC2Cn2cncn2)c2ncccc2c1 (stereo not drawn),-0.586%
6,CCc1nnc2n1CCN(Cc1csc(-c3cnn(C)c3)n1)C2,3.08%
7,COc1ccc(C(CNC(=O)Nc2cn[nH]c2)N2CCOCC2)cc1 (stereo not drawn),0.747%
8,Cc1nn(C)c(C)c1C1CCCN1CC(=O)Nc1ccncc1 (stereo not drawn),-1.63%
9,Cc1nn(C)c(N(C)C)c1CNC1CCc2c(F)cccc21 (stereo not drawn),-4.54%
10,Cc1ccccc1C(=O)CN1C(=O)c2ccccc2CS1(=O)=O,-3.21%
11,CS(=O)(=O)N1CCC(C(=O)NC(Cc2ccsc2)c2ccccn2)CC1 (stereo not drawn),4.61%
12,COc1cccc(Cc2nnc(SC3CCOC3=O)o2)c1 (stereo not drawn),15.1%
13,Cc1ccc(N2CCC3(CC2)CC(OCC(=O)N(C)C)CO3)nn1 (stereo not drawn),-1.72%
14,CC(NC(=O)NCc1cccnc1N1CCCCC1)c1nccs1 (stereo not drawn),1.05%
15,CCc1ccc(NS(=O)(=O)CC2=NC(=O)n3cccc3C2=O)cc1,5.52%
16,c1ncn(CC2CCCN(Cc3nc(C4CC4)no3)C2)n1 (stereo not drawn),8.58%
17,N#Cc1ccc(C(=O)N2CCC3(CC2)C(=O)Nc2ccccc23)cn1,1.98%
18,Cc1ccc(-c2nc(CNCCn3cccn3)cs2)o1,-1.49%
19,Cc1cnc2n(c1=O)CC(C(=O)Nc1ccccc1Cl)CS2 (stereo not drawn),0.622%
20,CCn1c(N)nc2cc(C(=O)NCCc3ccccc3C)cnc21,3.5%

row,SMILES,Percent Effect
1,O=C(NCCCN1CCCC1)c1n[nH]c(=O)c2ccccc12,-1.51%
2,Cc1nc(CN2CCCC(NCCOCC(F)(F)F)C2)no1 (stereo not drawn),0.79%
3,O=C1C[C@H]2[C@@H](CCN2C(=O)c2ccccc2)N1CCN1CCOCC1,2.27%
4,CC(C)Oc1ncccc1CNC(=O)N1CCC(C(N)=O)C1 (stereo not drawn),3.84%
5,CNc1nc2c(c(C(=O)N3CCCC3)n1)CN(Cc1nccn1C)CC2,7.16%
6,CC(C)NC(=O)c1sccc1N(C)S(=O)(=O)c1ccc(Cl)cc1,-13%
7,COc1nn(C)c2c1CCCN(C(=O)c1ccccc1)C2,-2.98%
8,COCC(=O)N1CC[C@@H]2O[C@H](COCc3ccncc3)CC[C@@H]21,-8.21%
9,Fc1ccc(-c2cnc(CN3CCCC3Cn3cccn3)o2)cc1 (stereo not drawn),-12.9%
10,O=C(C1CC=CC1)N1CCc2c(COCc3ccncc3)cncc2C1,12.2%
11,O=C(NCC(F)(F)F)NC1CCCc2c1cnn2CCO (stereo not drawn),18.8%
12,O=C(CCOc1ccccc1)N1CCC(Nc2cccnn2)CC1,16.8%
13,Cc1cc(CN2CCN(c3ccc4nncn4n3)C(C)C2)no1 (stereo not drawn),14.4%
14,Cc1n[nH]c(C)c1C1COCCN1C(=O)Cc1cccc(F)c1 (stereo not drawn),0.561%
15,CCC(C)(NCC(=O)Nc1ccccc1)c1nc(C)cs1 (stereo not drawn),30.5%
16,Cc1ccc(-c2nnc(CN3CCc4cnc(C)nc4C3)o2)cc1,15.5%
17,Cc1cccc2c1OCCC2NCc1c(C)nn(C)c1N(C)C (stereo not drawn),0.779%
18,CC(C#N)CSc1ccccc1NCC(=O)NCc1ccccc1 (stereo not drawn),8.76%
19,O=C(Cn1cc(I)cn1)N1CCCC1,10.5%
